Compound activity from PubChem BioAssay.
This is one part of a sample in which hits are shown more often than they occur.
Cycloheximide cs: counter-screen hit for Shiga toxin inhibitors, cycloheximide | AID 2314 | max response, % | cell reporter, cycloheximide protein synthesis inhibition counterscreen | 300,000 tested, 12% active; in the data active = max response mostly above about 13%, no sharp cut-off; inactive = mostly below about 14%; also: read at 38.3 µM for the half of the compounds with a filed dose; 0% is about no effect
NS1 function inh: blocks influenza NS1 protein function; Potency, µM (top dose mostly 46.1 µM), inactives show at the highest dose activity, positive = more growth; 270,000 tested, 0.4% active; AID 2326; calls by dose curve; also: potency is read from the fitted curve at half-maximal effect; actives are rising curves; nearly all actives have a fitted effect of over 50% in size
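Growth recovery, yeast-based: influenza A NS1 expressed in S. cerevisiae causes slow growth, and suppressors are detected by OD600. The parent strain without NS1 is used as positive control.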
AmpC inh detg: AmpC beta-lactamase inhibition with detergent present; P00811; AmpC hydrolysis of nitrocefin, absorbance 480 nm, 0.01% Triton; Potency, µM (top dose mostly 114 µM), for inactives: at the top dose activity change, negative = inhibition, usual class: inhibitors; 370,000 tested, 0.041% active;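 also: potency is read from the fitted curve at half-maximal effect; 0% = no-compound wells and -100% = no-enzyme wells; nearly all actives have a fitted effect of over 25% in size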
Target sequence (P00811 whole entry, looked up): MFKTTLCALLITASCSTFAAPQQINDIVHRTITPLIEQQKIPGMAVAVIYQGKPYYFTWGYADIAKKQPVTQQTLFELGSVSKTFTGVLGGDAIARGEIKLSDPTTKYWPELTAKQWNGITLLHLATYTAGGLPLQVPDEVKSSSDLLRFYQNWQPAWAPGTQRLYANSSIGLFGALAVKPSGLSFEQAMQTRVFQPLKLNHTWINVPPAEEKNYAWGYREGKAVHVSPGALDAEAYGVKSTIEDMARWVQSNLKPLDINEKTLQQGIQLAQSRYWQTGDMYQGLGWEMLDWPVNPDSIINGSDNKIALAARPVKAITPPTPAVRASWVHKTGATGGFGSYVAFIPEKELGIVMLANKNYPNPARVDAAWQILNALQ
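20 mM phosphate pH 7.0 + 0.01% (detergent screen) or 0.0001% Triton X-100; 5.3 nM AmpC reagent; cpd preinc 15 min RT; nitrocefin (800 uM stock) to start; A480 q20 s × 4 min; Activity was normalised to no-enzyme and no-compound control wells.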
Shiga inhibitor: inhibitors of Shiga toxin in Vero cells; Vero cells, Shiga toxin protein synthesis inhibition reporter; inhibition, % at 38.7 µM; 290,000 tested, 9.2% active; in the data active = inhibition mostly above about 28%, no sharp cut-off; inactive = mostly below about 43%; also: 0% is about no effect
AmpC no deterg: blocks E. coli AmpC beta-lactamase in detergent-free assay; P00811; AmpC nitrocefin hydrolysis, absorbance 480 nm, 0.0001% Triton; Potency, µM (doses to about 57.1 µM), without a hit: top-dose activity change, negative = inhibition, actives largely listed as inhibitors; 330,000 tested, 0.52% active; AID 485341;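 also: potency is read from the fitted curve at half-maximal effect; plate controls were no compound for no effect and no enzyme for full effect; nearly all actives have a fitted effect of over 20% in size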
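AmpC (5.3 nM in the dispensed reagent) in 20 mM phosphate pH 7.0 with 0.01% (detergent screen) or 0.0001% Triton X-100 was preincubated with compounds for 15 min at room temperature. Nitrocefin was then added from an 800 uM solution, and hydrolysis was followed at 480 nm.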
* marks the source's active call; other numbers are inactive results; ? = inconclusive; . = no result given. Unless noted, calls follow the shape of the dose curve; as a rule, active = well fitted curve in the direction sought with a large enough effect; inconclusive = small, poorly fitted or top-dose-only effect, or another doubt; inactive = no such curve, though single readings can be large; an effect the other way counts as inactive or inconclusive.

SMILES	Cycloheximide cs	NS1 function inh	AmpC inh detg	Shiga inhibitor	AmpC no deterg
O=C1c2cccc3cccc(c23)C(=O)N1CC1CCN(CC(O)COc2ccc3ccccc3c2)CC1 (stereo not drawn)	72.2*	-144.3%	-1.0%	128.2*	-31.6%
COc1ccc(S(=O)(=O)NCc2ccco2)cc1-c1nnc2c3ccccc3c(C)nn12	39.7*	-3.6%	1.4%	43.1	64.3%
Cc1oc(-c2ccc(C(=O)NCc3ccc(Cl)cc3)cc2)nc1CS(=O)(=O)c1ccccc1	.	.	-2.8%	.	.
CC1=C(C(=O)Nc2ccccn2)C(c2ccccc2Cl)NC(=S)N1 (stereo not drawn)	39.7*	.	-7.8%	100.2*	-28.3%
Cc1nnc(SCC(=O)NC(C)(C)C)n1CCc1ccccc1	10.9*	-13.7%	-2.3%	7.8	-11.6%
O=C(NCCc1ccccc1F)N[C@@H](Cc1ccccc1)C(=O)O	6.0	-8.3%	4.6%	13.0	-10.1%
O=C(NC1=NCCS1)c1ccc(Cl)c(S(=O)(=O)N2CCc3ccccc32)c1	-2.3	-55.5%	-0.7%	10.9	-35.2%
CCn1ncc(Br)c1C(=O)Nc1ccc(C(C)C)cc1	63.7*	3.3%	-8.8%	69.0*	34.0%
O=C(NCCc1nc2ccccc2[nH]1)/C(=C/c1ccc2c(c1)OCO2)NC(=O)c1ccccc1	-2.9	-4.7%	-11.6%	-4.9	10µM*
C(=C\c1nc(-c2cccnc2)no1)/c1ccccc1	7.9	2.4%	0.8%	12.7	-42.6%
CCOc1ccc(C(=O)Nc2cc(C)on2)cc1	30.7*	-16.8%	?	73.2*	-19.2%
COc1cc(/C=N/NC(=O)c2ccccc2O)ccc1OCC(=O)Nc1ccccc1	14.5*	-2.3%	?	19.4	-42.9%
CCOc1ccc(-c2noc(-c3cccnc3)n2)cc1OC	15.0*	-8.7%	?	27.1	3.5%
O=C(/C=C/c1cccnc1)c1ccc([N+](=O)[O-])cc1	-4.3	-6.7%	-0.4%	-7.3	-9.5%
COc1ccc(OCc2nnc(SCC(=O)NC3CC4CCC3C4)o2)cc1 (stereo not drawn)	28.2*	-2.3%	-1.3%	44.2	-9.7%
Oc1c(Br)cc(Br)cc1C=Nc1ccc2c(c1)OCCO2	32.1*	.	-2.0%	50.0*	-25.0%
Cc1ccc(N2C(=O)c3ccccc3C2Nc2ccccc2F)nc1 (stereo not drawn)	32.1*	-69.6%	-10.6%	54.9*	2.8%
COc1ccc(OC)c(NC(=O)Cn2cc(C(=O)c3cccs3)c3ccccc32)c1	.	.	1.9%	.	.
C[C@H](CO)N1C[C@H](C)[C@@H](CN(C)C(=O)Nc2ccc3c(c2)OCO3)Oc2c(NC(=O)Nc3ccc(C(F)(F)F)cc3)cccc2C1=O	.	.	.	.	249.7%
N/C(=N\c1nc2ccccc2o1)NC(=O)c1ccc(F)cc1	31.9*	-2.7%	0.4%	72.2*	-17.1%
COc1cccc(CNC(=O)c2sc3nc(C)cc(C)c3c2-n2cccc2)c1OC	.	.	2.4%	.	.
COC(=O)c1cc(NC(=O)Nc2ccccc2OC)cc(C(=O)OC)c1	24.9	-12.4%	-0.8%	21.8	-16.3%
CCSc1nc(N)c2c(C)c(C)sc2n1	2.0	-1.2%	-6.8%	21.0	-13.6%
O=[N+]([O-])c1ccc(O)c(N=Cc2sc3ccccc3c2O)c1	60.0*	-4.1%	?	60.7*	-19.8%
Cc1cc(Nc2ccc3c(c2)OCCO3)c2cccc(C)c2n1	-2.8	2.1%	-12.8%	32.8	-37.7%
SMILES	Cycloheximide cs	NS1 function inh	AmpC inh detg	Shiga inhibitor	AmpC no deterg
COc1cccc(CNC(C)(C)CO)c1OCc1ccc(Cl)cc1	-2.7	-0.4%	8.4%	-10.4	10.6%
CCCCc1ccc(NC(=S)N2CCCC2)cc1	48.1*	-57.1%	1.7%	69.2*	-1.3%
COc1ccc(C(=O)N2CCCC(CCC(=O)NCc3ccc(F)c(F)c3)C2)o1 (stereo not drawn)	26.4*	1.2%	2.7%	93.7*	58.7%
Clc1ccc2oc(-c3ccccn3)nc2c1	43.6*	-5.1%	?	117.6*	-15.2%
Cc1cccc(-c2nnn3c2nc(NCc2ccccc2)c2ccccc23)c1	.	.	6.7%	.	.
COc1cc(SC)ccc1C(=O)Nc1ccc2ncccc2c1	27.1*	-29.4%	?	30.4*	153.3%
CCN(CCn1cccn1)C(=O)c1cc(COc2ccc(F)c(F)c2)on1	30.4*	-18.7%	2.1%	50.0*	52.5%
COc1ccc(/C=C2\SC(=Nc3ccccc3OC)NC2=O)cc1	20.4*	-62.3%	-4.1%	68.5	-32.1%
Cc1cc(=O)oc2cc(OCC(=O)NC3CCCCC3)ccc12	21.8*	-2.2%	-5.2%	5.7	1.8%
CN(C)CCCNc1oc(/C=C/c2ccc(F)cc2)nc1C#N	.	.	14.9%	.	.
CCc1cc(Cn2nc(-c3ccccc3)cc2C(=O)NCc2cccc(Br)c2)on1	.	.	.	.	-9.7%
O=C(COc1ccc(CO)cc1Cl)Nc1ccc(F)cc1	48.2*	-41.6%	-2.2%	58.2*	-2.6%
COCCN=c1scc(-c2cccs2)n1/N=C/c1ccc(O)c(O)c1O	32.4*	?	4.5%	54.6*	-22.2%
COc1ccc(C(=O)N2CCCC(CCC(=O)NCc3ccc(F)c(F)c3)C2)cc1F (stereo not drawn)	14.2	-5.1%	-2.5%	29.5	96.5%
CCc1ccc(NC(=O)C2CCC(CNS(=O)(=O)c3cccs3)CC2)cc1 (stereo not drawn)	.	.	-7.1%	.	.
COc1ccccc1/C=N/NC(=O)c1csc(C)c1C	15.4*	12.9%	?	39.4*	-45.1%
C/C(Cl)=C/Cc1c(C)[nH]c2ccc(C)cc2c1=O	26.9*	-41.7%	-1.4%	40.9	-34.2%
CCN1CCN(CC(=O)c2ccc(C)cc2)CC1	-2.6	-4.8%	-13.0%	-5.5	-1.4%
COc1ccc(/C=C(/C(=O)c2cccs2)N2C=CC=CC2=C(C#N)C#N)cc1	41.0*	4.4%	-10.6%	46.8*	-24.7%
CC(C)(C)c1cc(C(C)(C)C)c2oc(=O)c(-c3nc4ccccc4[nH]3)cc2c1	.	.	10.4%	.	.
COc1ccc(-c2noc(-c3ccc(NC4CCCC4)c([N+](=O)[O-])c3)n2)cc1OC	.	.	20.2%	.	.
COc1ccc(-c2cc(C(F)(F)F)nc(SCC(=O)NCCc3ccccc3)n2)cc1OC	.	.	18.2%	.	.
CCc1ccccc1NC(=O)CN(C)Cc1nc(N)nc(Nc2ccccc2C)n1	-0.8	-8.3%	-3.9%	11.9	22.7%
O=C(N/N=C/c1cccc2ccccc12)c1cc(C2CC2)[nH]n1	22.0*	11.5%	-11.2%	74.8*	-51.9%
COc1ccc(Nc2nc(-c3ccc(OC)cc3)c(CCC(=O)O)s2)cc1	2.4	6.5%	-4.7%	-6.3	-35.3%
CC(=O)n1nc(-c2ccc(Cl)cc2)nc1NCc1ccco1	31.2*	-7.3%	-0.8%	49.8*	-29.7%
COc1ccc(CC(=O)NCCc2csc3nc(-c4ccccc4F)nn23)cc1	.	.	0.8%	.	.
COc1cc(COCC(O)CN2C(C)CCCC2C)cc(OC)c1OC (stereo not drawn)	-2.3	-0.9%	-8.6%	17.9	-8.1%
